The text below walks through data of PubChem BioAssay (NCATS).

Each structure is given as a SMILES string. Where “and” joins values, the source holds several entries; their conditions need not be identical. Equal entries are not always repeated. Results filed as inconclusive are left out. Calls of active or inactive are those of the source. Unless noted, the call rests on the fitted dose curve; in most records, active means well fitted curve in the direction sought with a large enough effect; inconclusive means small, poorly fitted or top-dose-only effect, or another doubt; inactive means no such curve, though single readings can be large; an effect the other way counts as inactive or inconclusive. Peptide text beside a SMILES is read from it.

A short description of assay [1]: Cell Proliferation Assay against the HBL1 Cell Line (AID 651646).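 Further: cells exposed to compound for 48 h before reading.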 As to conditions: HBL1 DLBCL cells; at 46.1 µM (top of the series) unless noted. Summed up: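 HBL1, 500 cells/well, RPMI no phenol red + 5% FBS; cpd pinned, 48 h 37C/5% CO2; CellTiter-Glo, 15 min RT, luminescence. % activity: DMSO = 100%, bortezomib 9.2 uM final = 0%.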
Assay [2] is described as follows: Cell Proliferation Assay against the TMD8 Cell Line (Caspase readout at 16 hrs) (AID 651712). Further: potency means the concentration at half of the fitted maximal effect. Summed up:
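Caspase-Glo luminescence after 16 h compound exposure of TMD8 cells, 37 °C, 5% CO2. Medium: RPMI without phenol red, 5% FBS. Normalisation: DMSO = 0%, bortezomib 9.2 uM final = 100%.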

Assay [3] in a line: Cell Proliferation Assay against the TMD8 Cell Line (Caspase readout at 8 hrs) (AID 651713). Further: potency means the concentration at half of the fitted maximal effect. Summed up: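 Apoptosis readout: caspase 3/7 luminescence (Caspase-Glo), 15 min RT. Cells: TMD8, 500/well, RPMI + 5% FBS, no phenol red. Exposure 8 h, 37C. % activity vs DMSO = 0, bortezomib 9.2 uM final = 100.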
Assay [4] in a line: qHTS assay for small molecule agonists of the antioxidant response element (ARE) signaling pathway (AID 651741; active means well fitted activation curve with a large enough effect in the signal ratio; the % refers to the signal ratio; further: potency means the concentration at half of the fitted maximal effect; on activation: % of control where 0% means no effect). The method, boiled down: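 HepG2 ARE-bla reporter cells, 2,000/well; 5 h settle at 37 C/5% CO2; compound pin transfer (23 nL, DMSO); 16 h at 37 C; LiveBLAzer B/G FRET substrate, 2 h RT; fluorescence intensity read.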
Assay [5] in a line: qHTS assay for small molecule activators of the p53 signaling pathway (AID 651743; active means well fitted activation curve with a large enough effect in the signal ratio, not every such curve was filed as active; the % refers to the signal ratio; further: potency means the concentration at half of the fitted maximal effect; on activation: % of control where 0% means no effect). As to conditions: HCT-116 p53RE-bla, beta-lactamase FRET ratio, 16 h; activation: stronger effect = higher value. Summed up:
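Reporter: beta-lactamase driven by p53 response elements, stably integrated in HCT-116 cells. Cells seeded at 4,000/well, 5 h preincubation, compound (DMSO) 16 h at 37 C; B/G FRET substrate 2 h RT; fluorescence intensity read.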
A general note: qHTS replaces the single test concentration by a dilution series.

A short description of assay [6]: qHTS assay for small molecule activators of the nuclear factor-kappa B (NF-kB) signaling pathway (AID 651749; active means well fitted activation curve with a large enough effect in the signal ratio; the % refers to the signal ratio; further: % of control where 0% means no effect). As to conditions: NF-kB-bla ME-180 cells, beta-lactamase FRET ratio, 16 h; stronger effect = higher value. The method, boiled down:
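NF-kB-bla ME-180 cells, 2,000/well; 23 nL compound or DMSO pinned; 16 hr, 37C/5% CO2; beta-lactamase FRET read-out.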

The target in assay [7] is Tumor necrosis factor (Homo sapiens) (UniProt P01375). As to the kind of experiment: qHTS assay to identify small molecules that stimulate Tumor Necrosis Factor-alpha (TNF-alpha) secretion (AID 651757; active means well fitted curve in the direction sought with a large enough effect in the signal ratio; the % refers to the signal ratio; further: potency means the concentration at half of the fitted maximal effect). The method, boiled down: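 THP-1 cells, 3000/well; compound 17 hrs, 37 C; add cryptate/XL665 anti-TNF-alpha antibody pair; 3 hr RT; TR-FRET (HTRF) read of secreted TNF-alpha. Quantitative HTS format.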
Tumor necrosis factor (Homo sapiens), sequence (P01375 whole entry, looked up): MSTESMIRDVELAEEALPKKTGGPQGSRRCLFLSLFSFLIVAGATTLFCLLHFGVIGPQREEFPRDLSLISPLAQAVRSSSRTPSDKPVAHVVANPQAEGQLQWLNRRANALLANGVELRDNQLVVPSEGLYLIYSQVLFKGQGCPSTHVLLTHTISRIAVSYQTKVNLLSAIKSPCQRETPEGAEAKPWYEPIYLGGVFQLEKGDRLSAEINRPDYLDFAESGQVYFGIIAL

Assay [8] is described as follows: qHTS assay for small molecule disruptors of the mitochondrial membrane potential - 1 hr assay (AID 651754; calls by dose curve; further: nearly all actives have a fitted effect of over 35% in size; further: potency means the concentration at half of the fitted maximal effect). The method, boiled down: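 Read-out: dye fluorescence at 490 nm ex/535 nm em (monomers) and 540 nm ex/590 nm em (aggregates) in HepG2 cells. Compound exposure 1 hr at 37C, followed by 30 min dye loading.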
Assay [9] can be described thus: qHTS assay for small molecule disruptors of the mitochondrial membrane potential - 5 hr assay (AID 651755; calls by dose curve; further: nearly all actives have a fitted effect of over 40% in size; further: potency means the concentration at half of the fitted maximal effect). The method, boiled down:
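Read-out: ratiometric Mito-MPS fluorescence, green monomer (ex 490/em 535) vs red mitochondrial aggregate (ex 540/em 590). HepG2 cells treated 5 hr at 37C before 30 min dye loading.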

Assay [10] is described as follows: qHTS assay to identify small molecules that stimulate interleukin-8 (IL-8) secretion (AID 651758; active means well fitted activation curve with a large enough effect in the signal ratio; the % refers to the signal ratio; further: 0% is about no effect). Summed up:
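Compounds are added to THP-1 cells (2000 per well) and left 16 hrs at 37 C. A labeled anti-IL-8 antibody pair is then added, and IL-8 secretion is measured by time-resolved FRET after 1-3 hrs at room temperature.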

As to `CCN(CCO)CCCC(C)Nc1ccnc2cc(Cl)ccc12` (stereo unspecified), the viability, percent of control in assay [1] came out at 121%. In addition, the Potency result in [2] and in assay [3] was “inactive” in each case.

Take `CC(C)c1ccc2c(c1)c(SC(C)(C)C)c(CC(C)(C)C(=O)O)n2Cc1ccc(Cl)cc1`: the viability, percent of control in assay [1] was found to be 8.87%.

Consider `CCN(CC)C(=S)SSC(=S)N(CC)CC`, for which the Potency result in [4] is “inactive”. Besides, the activation in assay [5] was 4.22% (inactive); in assay [6], 0.724% (inactive).

For the compound `Nc1cccc2c1CN(C1CCC(=O)NC1=O)C2=O` (stereo unspecified), in assay [1], the viability, percent of control is 121% [at 92.2 µM]. Also, the Potency result in assay [2] and in assay [3] was “inactive” throughout.

In the case of `S=c1nc[nH]c2nc[nH]c12`, in assay [1], the viability, percent of control came to 54.4% [at 92.2 µM]. The Potency entry in assay [2] and in [3] was “inactive” throughout.

In the case of `CCCCC(CC)COC(=O)C(C#N)=C(c1ccccc1)c1ccccc1` (stereo unspecified), the activation was -3.23% (inactive) in assay [5] and 0.0169% (inactive) in assay [6]. In assay [7], the Potency entry is “inactive”.

Regarding `Cc1nc(Nc2ncc(C(=O)Nc3c(C)cccc3Cl)s2)cc(N2CCN(CCO)CC2)n1`, the viability, percent of control in assay [1] was found to be 27.1%. Moreover, the Potency result in assay [3] was “inactive”.

In the case of `O=c1c(O)c(-c2ccc(O)cc2O)oc2cc(O)cc(O)c12`, in assay [5], the activation was -1.48% (inactive).

As for `Cc1cccc(-c2[nH]ncc2-c2ccc3ncccc3n2)n1`, the viability, percent of control in [1] stood at 116% [at 92.2 µM]. In addition, the Potency entry in [2] and in assay [3] was “inactive” throughout.

Turning to `COc1cc(OC)c(C(=O)CCCN2CCCC2)c(OC)c1`, in assay [4], the Potency entry is “inactive”. The activation is -0.273% (inactive) in [5] and -0.152% (inactive) in assay [6].

`Cc1cccc(C#Cc2ccccc2)n1`: the viability, percent of control in [1] came out at 102%. Moreover, the Potency entry in assay [2] was “inactive”.

For `CS(=O)(=O)OCCCCOS(C)(=O)=O`, the activation in assay [5] is 1.64% (inactive) and 0.944% (inactive) and -3.49% (inactive). Moreover, the Potency result in assay [8], in assay [9] and in [7] was “inactive” throughout. Further, in assay [10], the compound was called inactive.

In the case of `CC(=O)Nc1ccc(O)cc1`, the Potency result in assay [4] and in assay [7] was “inactive” each time.

With `Nc1ccc(S(N)(=O)=O)cc1`, the Potency result in assay [4], in assay [8], in assay [9] and in assay [7] was “inactive” each time. In assay [5], the activation was -2.72% (inactive).

Turning to `CC(C)C[C@H](NC(=O)[C@H](Cc1ccccc1)NC(=O)c1cnccn1)B(O)O`, the viability, percent of control in assay [1] came to 3.27%. The figures for the Potency in assay [2] and in assay [3] were 0.0026 µM (active) and 0.833 µM (active), respectively.

For `N[C@@H](Cc1cc(I)c(Oc2cc(I)c(O)c(I)c2)c(I)c1)C(=O)O`, in assay [4], the Potency is 54.5 µM (active). The activation in assay [6] is 8.63% (inactive).

On to `CN(C)c1ccc2nc3ccc(=[N+](C)C)cc-3sc2c1`, for which the Potency in [5] is 20 µM (active); in assay [8], 3.76 µM (active); in assay [9], 5.31 µM (active); in assay [7] it was 10.6 µM (active).

For `CCCc1cc(=O)[nH]c(=S)[nH]1`, the Potency entry in assay [4] and in assay [7] was “inactive” each time. Also, in [5], the activation was 0.119% (inactive) and 0.547% (inactive).

Consider `COc1c2occc2cc2ccc(=O)oc12`, for which the Potency result in [4], in [8], in assay [9] and in assay [7] was “inactive” in each case. Also, the activation in assay [5] is -0.24% (inactive) and -0.96% (inactive).

Take `COC(=O)[C@H](Cc1ccccc1)NC(=O)[C@@H](N)CC(=O)O` (H-Asp-Phe-OMe): the Potency result in assay [4] and in [7] was “inactive” in each case. The activation is 0.335% (inactive) and -1.33% (inactive) in assay [5]; -1.39% (inactive) and -0.748% (inactive) in [6]. The call in [10] was inactive.

Regarding `COc1cc2c(N3CCN(C(=O)Nc4ccc(OC(C)C)cc4)CC3)ncnc2cc1OCCCN1CCCCC1`, in assay [1], the viability, percent of control amounted to 15.5%.

As for `c1ccc2[nH]c(-c3cscn3)nc2c1`, the Potency entry in assay [4] and in [7] was “inactive” throughout. Besides, the activation in assay [6] is -1.73% (inactive) and -1.48% (inactive).

For `CNC[C@H](O)c1ccc(O)c(O)c1`, the Potency in assay [4] is 48.6 µM (active). Also, the activation in [5] was 1.2% (inactive).

With `Nc1nc(Cl)nc2c1ncn2[C@H]1C[C@H](O)[C@@H](CO)O1`, the Potency entry in assay [2] is “inactive”. Also, in assay [5], the Potency was 0.501 µM (active). Moreover, the activation in assay [6] is 0.321% (inactive).

With `Cc1ccc(C)c(OCCCC(C)(C)C(=O)O)c1`, the Potency result in [4], in assay [8], in assay [9] and in assay [7] was “inactive” throughout. Moreover, the activation in assay [6] is -1.25% (inactive) and -0.0385% (inactive).

For the compound `NS(=O)(=O)c1cc(C(=O)O)c(NCc2ccco2)cc1Cl`, the Potency entry in assay [4], in assay [8], in [9] and in [7] was “inactive” in each case. Also, the activation in assay [6] was -1.24% (inactive) and -2.58% (inactive).

Take `CCOC(=O)C1=C(O)C(=O)N(Cc2ccccc2)C1`: the viability, percent of control in [1] is 107%. Also, the Potency result in assay [2] and in assay [3] was “inactive” in each case.

For the compound `C[C@@H](N)C1CCC(C(=O)Nc2ccncc2)CC1` (stereo partly specified), in assay [1], the viability, percent of control was 95.4%. In addition, the Potency result in [2] and in assay [3] was “inactive” throughout.

In the case of `CCN(CC)CCOc1ccc(Nc2ncc3cc(-c4c(Cl)cccc4Cl)c(=O)n(C)c3n2)cc1`, the viability, percent of control in [1] came out at 1.36%. Also, the Potency in [3] was 26.4 µM (active).

Consider `COc1cc(Nc2c(C#N)cnc3cc(OCCCN4CCN(C)CC4)c(OC)cc23)c(Cl)cc1Cl`, for which the viability, percent of control in [1] worked out at 5.95%. Moreover, the Potency result in assay [2] was “inactive”.

For the compound `Cc1ccc(Nc2nccc(N(C)c3ccc4c(C)n(C)nc4c3)n2)cc1S(N)(=O)=O`, the viability, percent of control in assay [1] was determined as 35.9%. The Potency entry in assay [3] was “inactive”.

On to `CC1(C)NC(=O)N(c2ccc([N+](=O)[O-])c(C(F)(F)F)c2)C1=O`, for which the Potency in assay [4] was 54.5 µM (active). Further, in assay [5], the activation is 15.1% (inactive).

For `Cc1cc(O)c2c(c1)C(=O)c1cc(O)cc(O)c1C2=O`, in assay [6], the activation is 0.85% (inactive) and -1.63% (inactive).

Turning to `CCc1nc(N)nc(N)c1-c1ccc(Cl)cc1`, the Potency entry in assay [7] is “inactive”. Moreover, the compound was classed as inactive in [10].

Take `Cc1ccc(NC(=O)c2ccc(CN3CCN(C)CC3)cc2)cc1Nc1nccc(-c2cccnc2)n1`: in assay [1], the viability, percent of control worked out at 38%.

Consider `CCOC(=O)C(C)Oc1cccc2c(=O)n(CC(=O)Nc3ccc4c(c3)OCCO4)ccc12` (stereo unspecified), for which the viability, percent of control in assay [1] turned out to be 108%. Also, the Potency result in assay [2] and in assay [3] was “inactive” throughout.
